aSyn rescue: qHTS of alpha-syn Inhibitors. Yeast expressing alpha-synuclein, growth rescue, BacTiter-Glo, 24 h. Potency, µM (series often up to 46.1 µM), without a hit: at the highest dose growth rescue (activation), usual class: activators. 370,000 compounds, 0.14% hits; further: % of control where 0% means no effect; nearly all actives have a fitted effect of over 65% in size
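Galactose-induced alpha-syn yeast (OD600=0.02, raffinose-pregrown) + pinned cpd, 24 hr, 30 deg C; growth by BacTiter-Glo luminescence. Growth restoration scores as activation.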
TDP43 rescue: qHTS of TDP-43 Inhibitors | TDP-43 expressing yeast growth rescue, BacTiter-Glo, 24 h | AID 652104, 2013 | 410,000 compounds, 1.8% hits | Potency, µM (titrated, usually from 46.1 µM), for the others: at the top dose growth rescue (activation), most hits filed as activators; further: % of control where 0% means no effect; nearly all actives have a fitted effect of over 50% in size
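In this qHTS, compounds that restore growth of yeast expressing TDP-43 appear as activators. Cells (OD600=0.02, galactose medium, raffinose-pregrown) are incubated with compound 24 hr at 30 deg C and growth is quantified by BacTiter-Glo.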
FUS yeast rescue: qHTS for Suppressors of FUS Proteinopathy: Primary screen using FUS-linked yeast assay | S. cerevisiae FUS-expressing, growth rescue, OD600, 24 h | Potency, µM (series often up to 76.6 µM), actives largely listed as activators | 390,000 compounds, 0.24% hits;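 further: plate controls were DMSO vehicle for no effect and reference control for full effect; nearly all actives have a fitted effect of over 55% in size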
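Yeast expressing FUS under galactose induction, OD 0.005 in 2% galactose medium; compounds in a dilution series, 24 h at 30C. Growth rescue by absorbance at 600 nm; CP55940 positive control, DMSO negative.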
Abeta yeast res: qHTS for compounds that reverse cellular toxicity of Amyloid beta (A-beta) peptide in yeast: Primary Screen; yeast expressing A-beta42, growth rescue, OD600, 48 h; response scale: 0% DMSO, 100% iron-clioquinol control; Potency, µM (highest dose often 46.1 µM), usual class: activators; 410,000 compounds, 0.063% hits; AID 1347071, 2019; further: nearly all actives have a fitted effect of over 55% in size
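Yeast growth medium received pinned compounds, then yeast cells expressing toxic A-beta were added; plates incubated at 30 C for 48 hr. Growth read as absorbance at 600 nm, normalized to DMSO and equimolar FeCl3 plus clioquinol controls.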
The depositor's hits bear a star; i = inactive; ? = inconclusive; nt = not tested or not shown; [ ] = remark or other dose. Most compounds without a hit are left out; they make up all but 2.1% or so of the library. The call rests on the fitted dose curve; in most records, active means well fitted curve in the direction sought with a large enough effect; inconclusive means small, poorly fitted or top-dose-only effect, or another doubt; inactive means no such curve, though single readings can be large; an effect the other way counts as inactive or inconclusive. Potency means the concentration at half of the fitted maximal effect.

SMILES	aSyn rescue	TDP43 rescue	FUS yeast rescue	Abeta yeast res
CC(C)C(=O)Nc1ccc(N2CCN(C(=O)c3cccs3)CC2)cc1	-6%	5%	i	i
COc1cccc([C@@H]2CC=C(C(=O)O)[C@H](c3ccc(Br)cc3)N2S(=O)(=O)c2ccc(C)cc2)c1	-1%	35µM*	i	i
COc1ccc(-c2csc3ncnc(N4CCN(c5ccccc5)CC4)c23)cc1	15%	11µM*	i	i
COc1cc(O)cc(O)c1C(=O)/C=C/c1ccccc1	12%	12%	i	i
Fc1ccccc1CSc1nnc(-c2cccnc2)o1	-2%	?	i	i
COc1cc2ccccc2cc1C(=O)N1CCN(c2nc3c(F)cccc3s2)CC1	nt	11µM*	i	i
Cc1cc(C)nc(Nc2cccc(Cl)c2)n1	0%	8.9µM*	i	i
Nc1ccc(C(=O)Nc2cccc(N)c2)cc1	-4%	0%	i	i
O=C(c1ccco1)n1nc(NCc2ccccc2)nc1NCc1ccccc1	-3%	10µM*	i	i
Cc1cc(C2=CC(=O)C[C@H](c3ccc(F)cc3)C2)ccc1F	8%	22µM*	i	i
Cc1ccc(S(=O)(=O)N2[C@@H](c3ccc(F)cc3)C(C(=O)O)=CC[C@H]2c2ccc3c(c2)OCO3)cc1	-14%	18µM*	i	i
Cc1ccc(C)c(CSC2=NC(C)(C)Nc3ccccc32)c1	nt	15%	i	i
O=C(COC(=O)/C=C/c1ccc(Cl)cc1)NC1CC1	0%	35µM*	i	i
O=C(NC1=C(Nc2ccc(Cl)cc2)C(=O)c2ccccc2C1=O)c1ccccc1	8%	8%	nt	i
COC1=CC(=O)c2nc(Cl)ccc2C1=O	?	13µM*	i	i
O=C(c1ccco1)n1nc(-c2ccccc2)nc1NCc1ccco1	2%	4%	i	i
Cc1ccc(NC(=O)CC2SC(=O)N(c3ccccc3)C2=O)cc1 (centres undefined)	5%	20µM*	i	i
O=C(O)c1nc(-c2ccccc2)n(-c2ccc(Cl)cc2)n1	3%	19%	i	i[9.22 µM]
Nc1ccc(C2CCCc3nonc32)c2nonc12 (centres undefined)	1%	22µM*	i	i
N/C(=N\OC(=O)c1ccc2ccccc2c1)c1ccncc1	10%	13µM*	i	i
CCOC(=O)CSc1c(-c2ccc(Cl)cc2)[nH]c2ccccc12	-10%	-3%	i	i
CCOc1ccc(C2C=C(c3ccc(C)cc3)Nc3nnnn32)cc1 (centres undefined)	-32%	22µM*	?	i
COc1ccc(-c2sc3ccc(OC)cc3c2C#CCCO)cc1	2%	22µM*	?	i
Cc1ccccc1C(=O)Nc1ccccc1NC(=O)c1ccccc1Br	-3%	1%	i	i
C[C@@H]1CC=C[C@@H]2[C@H]1C(=O)N(Cc1ccccc1)[C@H]2c1ccccc1Br	-12%	11µM*	i	i
SMILES	aSyn rescue	TDP43 rescue	FUS yeast rescue	Abeta yeast res
Cc1cc(C)c2ccc(/C=N/O)nc2c1O	13µM*	21%	i	?
CC(=O)N(Cc1cccnc1)c1nc2c(F)cc(F)cc2s1	nt	19%	i	i
CC1CCCCN1CCCNC(=O)c1ccc2c(c1)sc1nc(-c3ccc(F)cc3)cn12 (centres undefined)	nt	5%[9.22 µM]	i	i
COc1ccc([C@H]2CC(=O)C=C(c3ccc(Cl)cc3C)C2)cc1	-1%	18µM*	?	i
Cc1coc2cc3oc(=O)c(CC(=O)NCCc4ccccc4)c(C)c3cc12	nt	28%	i	i
CCc1ccc(S(=O)(=O)NCc2csc(C)n2)cc1	9%	-1%	i	i
O=C(Cc1ccc(F)cc1)Nc1nccs1	-10%	9%	i	i
COc1ccc(-c2nc3c(C#N)c[nH]n3c2NC2CCCCC2)cc1	nt	15%[9.22 µM]	i	i
O=C(CSc1nc2c(c(=O)[nH]1)CN(Cc1ccc(F)cc1)CC2)Nc1cccc(C(F)(F)F)c1	nt	6%	i	i
COc1ccc(-c2nc3cc(C(C)C)ccc3o2)cc1NC(=O)c1ccc(C)c(Cl)c1	nt	-3%	i	i
Cc1cccc(OCCn2c(=O)n(C)c3ccccc32)c1	22µM*	?	i	i
CNc1nc(-c2ccccc2)[n+](-c2ccc(C)cc2)s1	-9%	14µM*	i	i
Cc1ccc(C)c(N/N=C2\CCCNC2=O)c1	-17%	20µM*	nt	i
CC(C)N(Cc1nc(-c2ccc(Cl)cc2)no1)C(=O)c1ccco1	nt	35µM*	i	i
CC(NC(=O)CN1C(=O)NC2(CCCC2)C1=O)c1ccc(Cl)cc1Cl (centres undefined)	-2%	9%	i	i
Cc1ccc(C)c(OCC(=O)NC2CCCCCC2)c1	11%	11µM*	i	i
Cc1ccnc(Nc2nc(-c3ccc(O)cc3O)cs2)c1	10%	16µM*	i	i
CCOc1cc(N2CCOCC2)c(OCC)cc1NC(=O)CSc1ncccc1C(=O)O	7%	11%	i	i
O=C(CN(C(=O)CNC(=O)c1ccco1)c1ccccc1F)NC1CCCCC1	1%	-11%	i	i
COc1ccc(Cl)cc1NC(=O)NCCN1CCCCC1	0%	nt	i	i
Cc1ccc(N2C(=O)C(c3c(C)[nH]n(-c4ccccc4)c3=O)(C(F)(F)F)C3=C2CC(C)(C)CC3=O)cc1 (centres undefined)	-11%	21%	i	i
COC1CCN(C(=O)c2cc(COc3cc(C)ccc3C)on2)CC1	1%	0%	i	i
CCOC(=O)c1ccc(NC(=O)C(CC)Sc2nnc3c4ccccc4n(C)c3n2)cc1 (centres undefined)	nt	12%	i	i
CC(=O)Oc1ccc(-c2nc3cc(Cl)ccc3c(=O)o2)cc1	0%	4µM*	i	i
O=C(NCCN1CCNC1=O)C1CCC(=O)N(Cc2cccc(C(F)(F)F)c2)C1 (centres undefined)	-3%	-4%	i	i
SMILES	aSyn rescue	TDP43 rescue	FUS yeast rescue	Abeta yeast res
COc1cccc(OC)c1C(=O)Nc1cccc(-c2cn3ccsc3n2)c1	nt	9%	i	i
CCN(CC)C(=O)C1CCCc2c1[nH]c1ccc(Cl)cc21 (centres undefined)	-7%	14µM*	i	i
COc1cc(Cl)c(C)cc1NC(C)C(=O)Nc1cc(C(F)(F)F)ccc1N1CCOCC1 (centres undefined)	-6%	1%	i	i
Clc1ccc(-c2nc3cnccn3c2NC2CCCC2)cc1	0%	13µM*	i	i
C=CCOc1cccc(C2/C(=C(\O)c3ccc4c(c3)OCCO4)C(=O)C(=O)N2CCN2CCOCC2)c1 (centres undefined)	-1%	-16%	i	i
Cc1ccccc1N/N=C1\CCCNC1=O	-8%	16%	i	i
Cc1ccc2c(CNCCc3ccccc3)c(C(=O)O)n(Cc3ccccc3C)c2c1	nt	17%	i	i

Bioassay records: PubChem BioAssay, National Center for Advancing Translational Sciences (NCATS)
